# Laboratory results as given in the supplement of paper PMC8866396.
# ± gives the standard deviation of the averaged measurements.
# Key:
# IL-6-GFP PC-9GR = test: cell viability (CCK-8 OD) relative to DMSO control (fraction of control); higher = more viable cells; conditions: compound concentration: 10 uM; treatment time: 48 h
# Outline: (§1)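 A purchased 510-compound library was screened at a final 10 μM for 48 h against PC-9 and PC-9GR lung cancer cells overexpressing IL-6-GFP via a lentiviral construct, seeded at 3000 cells/well in 96-well plates. GFP imaging was done on a parallel plate set. For viability, CCK-8 absorbance was recorded and each well's optical density was divided by that of the vehicle control well. There were two independent replicates.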
# IL-6-GFP PC-9 = test: as above; conditions: compound concentration: 10 uM; treatment time: 48 h
# Outline: as §1
SMILES,cell viability (IL-6-GFP PC-9GR),cell viability (IL-6-GFP PC-9)
CC(C(=O)O)c1ccc(C(=O)c2cccs2)cc1 (stereo not drawn) [Suprofen],1.53 ± 0.58,1.13 ± 0.022
CC(C)(C#N)c1cc(Cn2cncn2)cc(C(C)(C)C#N)c1 [Anastrozole],1.15 ± 0.045,1.01 ± 0.078
CC(=O)OCC(=O)C1(O)CCC2C3CCC4=CC(=O)CCC4(C)C3C(=O)CC21C (stereo not drawn) [Cortisone acetate],1.29 ± 0.26,1.12 ± 0.1
CC(=O)OC[C@H]1O[C@@H]([S-])[C@H](OC(C)=O)[C@@H](OC(C)=O)[C@@H]1OC(C)=O.CCP(CC)CC.[Au+] [Auranofin],0.00506 ± 0.12,0.0702 ± 0.04
O=c1c(-c2ccc(O)cc2)coc2cc(O)cc(O)c12 [Genistein],0.975 ± 0.05,0.58 ± 0.32
CS(=O)(=O)n1cc2c(n1)CN(C1COC(c3cc(F)ccc3F)C(N)C1)C2 (stereo not drawn) [Omarigliptin (MK-3102)],0.931 ± 0.14,1.02 ± 0.25
CC(=O)Nc1ccccc1 [Acetanilide],1.31 ± 0.19,1.24 ± 0.12
COc1c(OC2OC(CO)C(O)C(O)C2O)cc2c(c1OC)-c1ccc(SC)c(=O)cc1C(NC(C)=O)CC2 (stereo not drawn) [Thiocolchicoside],1.18 ± 0.26,1.2 ± 0.12
Cc1cccc(N(C)C(=S)Oc2ccc3ccccc3c2)c1 [Tolnaftate],1.38 ± 0.047,0.8891 ± 0.0065
CC1CC2C3CC(F)C4=CC(=O)C=CC4(C)C3(F)C(O)CC2(C)C1(OC(=O)c1ccco1)C(=O)SCF (stereo not drawn) [fluticasone furoate],0.711 ± 0.089,0.961 ± 0.27
CNCC(O)c1ccc(O)c(O)c1.O=C(O)C(O)C(O)C(=O)O (stereo not drawn) [Epinephrine bitartrate],1.17 ± 0.15,1.2 ± 0.022
Cc1c(Cl)cccc1Nc1ncccc1C(=O)O [Clonixin],0.814 ± 0.24,1.08 ± 0.027
CCN(CC)CCNC(=O)c1c(C)[nH]c(/C=C2\C(=O)Nc3ccc(F)cc32)c1C [Sunitinib],0.573 ± 0.2,0.911 ± 0.27
CNC(=O)c1cc(Oc2ccc(NC(=O)Nc3ccc(Cl)c(C(F)(F)F)c3)cc2)ccn1 [Sorafenib],0.634 ± 0.37,0.565 ± 0.1
S=c1nc[nH]c2nc[nH]c12 [Mercaptopurine (6-MP)],1.13 ± 0.24,1.33 ± 0.29
CCC(=O)OC1(C(=O)CCl)C(C)CC2C3CC(F)C4=CC(=O)C=CC4(C)C3(F)C(O)CC21C (stereo not drawn) [Halobetasol Propionate],0.859 ± 0.011,1.05 ± 0.29
COc1cc2ncnc(Nc3ccc(F)c(Cl)c3)c2cc1NC(=O)/C=C/CN1CCCCC1,0.477 ± 0.02,0.443 ± 0.033
CC(=O)OC(C)C(C)C(=O)OCC12C3CC4(C)C(=CCC5C6(C)CCC(OC7OC(C(=O)[O][Na])C(OC8OC(CO)C(O)C(O)C8O)C(O)C7OC7OCC(O)C(O)C7O)C(C)(CO)C6CCC54C)C1CC(C)(C)C(O3)C2O (stereo not drawn) [Sodium Aescinate],0.632 ± 0.25,1 ± 0.18
CN(C)CCC(c1ccc(Br)cc1)c1ccccn1.O=C(O)/C=C\C(=O)O (stereo not drawn) [Brompheniramine hydrogen maleate],1.17 ± 0.23,1.09 ± 0.15
CCc1cc2c(cc1N1CCC(N3CCOCC3)CC1)C(C)(C)c1[nH]c3cc(C#N)ccc3c1C2=O,0.732 ± 0.081,0.584 ± 0.18

SMILES,cell viability (IL-6-GFP PC-9GR),cell viability (IL-6-GFP PC-9)
"CC1(C)CCC(CN2CCN(c3ccc(C(=O)NS(=O)(=O)c4ccc(NCC5CCOCC5)c([N+](=O)[O-])c4)c(Oc4cnc5[nH]ccc5c4)c3)CC2)=C(c2ccc(Cl)cc2)C1 [Venetoclax (ABT-199, GDC-0199)]",0.907 ± 0.17,1.03 ± 0.15
CCCC1CC(C(=O)NC(C(C)O)C2OC(SC)C(O)C(O)C2O)N(C)C1.Cl (stereo not drawn) [Lincomycin HCl],1.13 ± 0.27,0.958 ± 0.048
C#Cc1cccc(Nc2ncnc3cc(OCCOC)c(OCCOC)cc23)c1 [Erlotinib],0.81 ± 0.028,0.616 ± 0.035
CC(=O)OC1C(=O)C2(C)C(O)CC3OCC3(OC(C)=O)C2C(OC(=O)c2ccccc2)C2(O)CC(OC(=O)C(O)C(NC(=O)c3ccccc3)c3ccccc3)C(C)=C1C2(C)C (stereo not drawn) [Paclitaxel],0.576 ± 0.036,0.57 ± 0.026
CC(C(=O)[O-])c1cccc(Oc2ccccc2)c1.CC(C(=O)[O-])c1cccc(Oc2ccccc2)c1.[Ca+2] (stereo not drawn) [Fenoprofen Calcium],1.26 ± 0.064,0.938 ± 0.013
"C/C=C1/C2C=C(C)CC1(N)c1ccc(=O)[nH]c1C2 (single isomer, unassigned; (-)) [(-)-Huperzine A (HupA)]",1.17 ± 0.37,1.29 ± 0.053
C=CC(=O)N1CCCC(n2nc(-c3ccc(Oc4ccccc4)cc3)c3c(N)ncnc32)C1 (stereo not drawn),0.572 ± 0.048,0.509 ± 0.18
CC/C(=C(/CC)c1ccc(O)cc1)c1ccc(O)cc1 [Diethylstilbestrol],1.13 ± 0.038,1.18 ± 0.19
CC(OC1OCCN(Cc2n[nH]c(=O)[nH]2)C1c1ccc(F)cc1)c1cc(C(F)(F)F)cc(C(F)(F)F)c1 (stereo not drawn) [Aprepitant],1.01 ± 0.071,0.767 ± 0.041
CC1(C)OC2CC3C4CCC5=CC(=O)C=CC5(C)C4C(O)CC3(C)C2(C(=O)CO)O1 (stereo not drawn) [Desonide],0.804 ± 0.24,0.683 ± 0.22
O=c1ccc2cc3ccoc3cc2o1 [Psoralen],0.808 ± 0.11,1.13 ± 0.057
Cl.N=C1CCCN1Cc1[nH]c(=O)[nH]c(=O)c1Cl [Tipiracil hydrochloride],1.14 ± 0.35,1.25 ± 0.059
O=C1OC(OC(=O)c2cccnc2Nc2cccc(C(F)(F)F)c2)c2ccccc21 (stereo not drawn) [Talniflumate],1 ± 0.022,0.967 ± 0.02
OCC1OC(OCC2OC(O)C(O)C(OC3OC(CO)C(O)C(OC4OC(CO)C(O)C(OC5OC(COC6OC(CO)C(O)C(O)C6O)C(O)C(OC6OC(CO)C(O)C(O)C6O)C5O)C4O)C3O)C2O)C(O)C(O)C1O (stereo not drawn) [Lentinan],0.121 ± 0.32,1.276 ± 0.0043
O=C(c1ccc(OCCN2CCCCC2)cc1)c1c(-c2ccc(O)cc2)sc2cc(O)ccc12 [Raloxifene],0.849 ± 0.1,1.08 ± 0.11
Cc1ccc(C(=O)Nc2ccc(CN3CCN(C)CC3)c(C(F)(F)F)c2)cc1C#Cc1cnc2cccnn12,0.464 ± 0.3,0.378 ± 0.19
O=c1[nH]c(=O)n(C2CC(O)C(CO)O2)cc1F (stereo not drawn) [Floxuridine],0.681 ± 0.02,0.808 ± 0.25
CC(O)CO.CCOc1ccc(Cc2cc(C3OC(CO)C(O)C(O)C3O)ccc2Cl)cc1.O (stereo not drawn) [Dapagliflozin propanediol monohydrate],1.07 ± 0.13,1.14 ± 0.11
Cl.Nc1ccn(C2OC(CO)C(O)C2(F)F)c(=O)n1 (stereo not drawn) [Gemcitabine HCl],0.596 ± 0.012,0.566 ± 0.046
CC(C)=CCOc1ccc(/C=C/C(=O)c2ccc(OCC=C(C)C)cc2OCC(=O)O)cc1 [Sofalcone],0.969 ± 0.2,1.01 ± 0.23

SMILES,cell viability (IL-6-GFP PC-9GR),cell viability (IL-6-GFP PC-9)
Cc1nc2ccc(CN(C)c3ccc(C(=O)NC(CCC(=O)O)C(=O)O)s3)cc2c(=O)[nH]1 (stereo not drawn) [Raltitrexed],0.5349 ± 0.0032,0.506 ± 0.17
CC(C)Cc1ccc(C(C)C(=O)O)cc1 (stereo not drawn) [Ibuprofen],1.32 ± 0.12,1.06 ± 0.19
CC(=O)c1c(C)c2cnc(Nc3ccc(N4CCNCC4)cn3)nc2n(C2CCCC2)c1=O.Cl,0.661 ± 0.17,0.694 ± 0.11
O=C(Oc1ccccc1C(=O)O)c1ccccc1O [Sasapyrine],0.988 ± 0.067,1.25 ± 0.019
Nc1nc(=O)c2c([nH]1)NCC(CNc1ccc(C(=O)NC(CCC(=O)[O-])C(=O)[O-])cc1)N2C=O.O.O.O.O.O.[Ca+2] (stereo not drawn) [Leucovorin Calcium Pentahydrate],1.25 ± 0.17,1.16 ± 0.28
NC(CC(=O)N1CCn2c(nnc2C(F)(F)F)C1)Cc1cc(F)c(F)cc1F (stereo not drawn) [Sitagliptin],1.62 ± 0.63,1.14 ± 0.12
Cc1c(-c2ccc(O)cc2)n(Cc2ccc(OCCN3CCCCCC3)cc2)c2ccc(O)cc12.Cl [Bazedoxifene HCl],0.539 ± 0.098,0.51 ± 0.077
CCC(C)C(=O)OC1CC(O)C=C2C=CC(C)C(CCC(O)CC(O)CC(=O)O)C21 (stereo not drawn) [Pravastatin],1.48 ± 0.39,0.999 ± 0.22
O=S1(=O)CCN(CN2CCS(=O)(=O)NC2)CN1 [Taurolidine],1.22 ± 0.27,1.234 ± 0.011
COc1cc(/C=C/C(=O)/C=C(O)/C=C/c2ccc(O)c(OC)c2)ccc1O [Curcumin],1.36 ± 0.48,0.985 ± 0.12
CC(Oc1cc(-c2cnn(C3CCNCC3)c2)cnc1N)c1c(Cl)ccc(F)c1Cl [(S)-crizotinib],0.458 ± 0.15,0.756 ± 0.12
CC(C)Cc1ccc(C(C)C(=O)OCc2ccccn2)cc1 (stereo not drawn) [Ibuprofen piconol],1.43 ± 0.54,1.17 ± 0.096
"O=C(c1ccc(F)c(F)c1Nc1ccc(I)cc1F)N1CC(O)(C2CCCCN2)C1 (stereo not drawn) [Cobimetinib (GDC-0973, RG7420)]",0.7146 ± 0.0029,0.115 ± 0.15
CC(=O)OCC(CCn1cnc2cnc(N)nc21)COC(C)=O [Famciclovir],1.32 ± 0.15,1.26 ± 0.18
CCCC(=O)OC1(C(=O)CCl)C(C)CC2C3CCC4=CC(=O)C=CC4(C)C3(F)C(=O)CC21C (stereo not drawn) [clobetasone butyrate],0.995 ± 0.17,0.99 ± 0.3
CN(C)CCN1C(=O)c2cccc3cc(N)cc(c23)C1=O [Amonafide],0.534 ± 0.025,0.425 ± 0.076
COc1ccc2cc(C(C)C(=O)[O-])ccc2c1.[Na+] (stereo not drawn) [Naproxen Sodium],1.36 ± 0.035,1.16 ± 0.16
Cn1c(=O)cc(N2CCCC(N)C2)n(Cc2ccccc2C#N)c1=O (stereo not drawn) [Alogliptin],0.0419 ± 0.21,1.29 ± 0.11
CCC1=CC2CN(C1)Cc1c([nH]c3ccccc13)C(C(=O)OC)(c1cc3c(cc1OC)N(C)C1C(O)(C(=O)OC)C(OC(C)=O)C4(CC)C=CCN5CCC31C54)C2.O=C(O)C(O)C(O)C(=O)O.O=C(O)C(O)C(O)C(=O)O (stereo not drawn) [Vinorelbine Tartrate],0.559 ± 0.13,0.566 ± 0.081
